According to PubChem BioAssay:
Results with a measured potency or affinity are listed apart. Calls of active or inactive are those of the source. Cut-off not given; nearly all actives show IC50 up to about 0.91 µM.

biological target: Calcium-dependent protein kinase 4 (Plasmodium falciparum (isolate 3D7)) (UniProt Q8IBS5); test: PfCDPK4 kinase inhibitors, biochemical, TCAMS library (AID 1159588); conditions: recombinant PfCDPK4, Kinase-Glo ATP depletion luminescence
Sequence (Q8IBS5 whole entry, looked up): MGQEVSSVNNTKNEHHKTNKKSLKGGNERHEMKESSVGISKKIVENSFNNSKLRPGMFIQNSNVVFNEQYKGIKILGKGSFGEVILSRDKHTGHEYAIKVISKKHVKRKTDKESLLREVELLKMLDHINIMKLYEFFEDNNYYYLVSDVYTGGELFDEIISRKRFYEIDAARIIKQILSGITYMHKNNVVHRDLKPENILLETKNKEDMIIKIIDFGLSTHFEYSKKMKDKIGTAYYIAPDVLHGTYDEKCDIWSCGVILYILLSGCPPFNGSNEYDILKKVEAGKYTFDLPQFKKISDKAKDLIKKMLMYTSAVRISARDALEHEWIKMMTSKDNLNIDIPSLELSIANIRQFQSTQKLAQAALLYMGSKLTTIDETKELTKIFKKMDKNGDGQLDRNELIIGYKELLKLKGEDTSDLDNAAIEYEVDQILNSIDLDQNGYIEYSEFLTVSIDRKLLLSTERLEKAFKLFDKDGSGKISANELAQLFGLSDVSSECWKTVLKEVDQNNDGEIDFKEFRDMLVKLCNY

outcome, inactive:
CC(C)NCC(O)COc1ccc(Cc2ccc(OCC(O)CNC(C)C)cc2)cc1 (stereo not given)
Cc1csc(NC(=O)c2cn(-c3ccccc3)nc2-c2cccs2)n1
OC(CNCCCc1ccccc1)c1cc(OCc2ccccc2)cc(OCc2ccccc2)c1 (stereo not given)
NC1CCN(Cc2ccc(-c3ccc(-c4nc5ccc(F)cc5[nH]4)s3)cc2)C1 (stereo not given)
N=c1n(CCN2CCCCC2)c2ccccc2n1CC(=O)c1cccc([N+](=O)[O-])c1
O=C(NC(=S)NCc1ccncc1)c1ccccc1
CC(Cc1ccc(NC(=O)c2ccc(CC(C)NCc3ccc(Cl)c(Cl)c3)cc2)cc1)NCCc1cccc(Cl)c1 (stereo not given)
Cc1cc(CNC(c2ccccc2)C2CCC2)cc(C)c1O (stereo not given)
Cc1ccc(CNC(=O)c2cnc(N3CCN(c4ccncc4)CC3)c(Cl)c2)cc1
O=C(/C=C/c1ccc(Cl)c(Cl)c1)N1CCC(CN2CCC(Cc3nc4ccccc4[nH]3)CC2)CC1
O=C(NCCSCc1c(F)cccc1Cl)c1cnc2c(c1)nc(-c1cnc(-c3ccccc3)[nH]1)n2CCc1cnc[nH]1
COc1ccc(-c2cccc(NC(=O)c3ccc(Cl)cc3)c2)cc1CN(C)CCN(C)C
CSc1cccc(NC(=O)Nc2ccc(I)c(OCCN(C)C)c2)c1
COc1ccc2nccc([C@@H](O)CN3CCC(NC(=O)/C=C/c4cc(F)cc(Br)c4)CC3)c2c1
CC(C)C(C(=O)n1ncc2c3c(N)nc(N)nc3ccc21)C(C)C
CC(C)N1CCC(N(Cc2ccc(-c3ccc(C(F)(F)F)cc3)cc2)C(=O)Cn2c(SCc3cccc(F)c3F)nc(=O)c3ccccc32)CC1
Cc1cc(NN=Cc2ccccc2)c2cc(F)ccc2n1
Cc1cc(N[C@@H](Cc2ccccc2)C(=O)NCc2cccs2)nc(Nc2ccccc2)n1
CCOc1cc2ncnc(Nc3ccc(OCc4ccccc4Br)c(OC)c3)c2cc1OCC
O=C(Nc1cccc(-c2ccc(CN3CCCC3)cc2)c1)c1cccc(F)c1
COCCOc1ccc(Nc2nccc(-c3c(-c4cccc(NC(=O)c5c(F)cccc5F)c4)nn4ccccc34)n2)cc1F
CC1(C)N=C(N)N=C(N)N1OCCCOc1cc(Cl)c(Cl)cc1Cl
FC(F)(F)c1ccc2nc(-c3ccc(-c4cccc(CN5CCN(CCN6CCOCC6)CC5)c4)cc3)[nH]c2c1
Clc1ccc(Nc2nc3nonc3nc2Nc2ccc(Cl)c(Cl)c2)cc1
Nc1ccc(-c2ccc3ccnc(N)c3c2)cn1
COc1cccc(Nc2nc(C)cc(NC3CCCC3)n2)c1
CCOc1ccc(OCC(=O)Nc2nc(-c3ccc(OC)cc3)c(C)s2)cc1
O=C(Nc1ccc(Cl)cc1)c1cc(Cl)ccc1NC(=O)C1CCc2ccccc2O1 (stereo not given)
Cc1cccc(-c2nc(Nc3ccncc3)c3cc(N(C)C)ccc3n2)n1
COc1ccc(NS(=O)(=O)c2cc(NC(=O)Cn3ccccc3=O)ccc2N2CCCCC2)cc1
COc1ccc2nccc([C@@H](O)CN3CCC(NCCOc4ccccc4[N+](=O)[O-])CC3)c2c1
Cc1noc(-c2ccc(O)cc2O)c1-c1ccc2c(c1)OCCCO2
N#Cc1cc(C(=O)c2cc(Cl)ccc2O)cn(-c2cc(Cl)cc(Cl)c2)c1=O
CC(C)c1ccc(C=CC(=O)N2CCC(CCN3CCC(c4c[nH]c5ccccc45)CC3)CC2)cc1
CN1CCC(C(=O)Nc2ccc(-c3ccc(-c4nc5ccccc5[nH]4)cc3)cc2)CC1
CC[C@@H]([C@@H](Cc1cc2ccccc2s1)C(=O)N[C@@H](CCCCNC(=O)OCc1ccccc1)C(=O)Nc1ccccn1)N(O)C=O
COc1ccc(Br)cc1/C=C/C(=O)Nc1ccc2c(c1)CCCN(C)C2
COc1ccc(NC(=O)[C@H](CC(C)C)Nc2cc(C)nc(NCc3cccc(C)c3)n2)cc1
N#Cc1cc([N+](=O)[O-])ccc1-n1nc(-c2cccc(Cl)c2)n(CC2CCCO2)c1=S (stereo not given)
O=C(NCCCCN1CCC(c2cccc3ccccc23)CC1)c1ccc(NC(=O)c2ccc(Cl)cc2)cc1
